Inconclusive results are not listed. The source made the active and inactive calls. The call rests on the fitted dose curve; in most records, active means well fitted cell-killing curve with a large enough effect in the repeat runs; inconclusive means weak or mixed curves, or effect the other way; inactive means no such curve, though single readings can be large or run the other way.
experiment: qHTS assay for small molecule activators of the heat shock response signaling pathway - cell viability counter screen (AID 743209); settings: HSE-bla HeLa viability, CellTiter-Glo luminescence, 5 h; series mostly up to 62.6 µM; activity change, negative = cytotoxicity: at the top concentration; further: nearly all actives have a fitted effect of over 50% in size
Method in brief: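 Cytotoxicity counter screen run in parallel with the HSE beta-lactamase reporter, using the same wells. HeLa HSE-bla cells received compound for 5 h at 37 C; ATP-based CellTiter-Glo luminescence was measured after 30 min at room temperature.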
On the % scale 0 is the no-effect control and ±100 the full control effect.

| SMILES | activity change, negative = cytotoxicity |
| --- | --- |
| CCCC(=O)OC(=O)CCC | 6.62% [at 81.1 µM] (inactive) |
| Nc1ccc(F)cc1 | -9.94% [at 81.1 µM] (inactive) |
| C[C@@H]1[C@H](O)[C@@H](C)/C=C/C=C\C=C\C=C\C=C\C=C\C=C\[C@H](O[C@@H]2O[C@H](C)[C@@H](O)[C@H](N)[C@@H]2O)C[C@@H]2O[C@](O)(C[C@@H](O)C[C@@H](O)[C@H](O)CC[C@@H](O)C[C@@H](O)CC(=O)O[C@H]1C)C[C@H](O)[C@H]2C(=O)O (stereo in doubt) | -10.1% (inactive) |
| CC(C)(C)NCC(O)COc1cccc2c1C[C@H](O)[C@H](O)C2 (some centres not stated) | 13.1% (inactive) |
| COc1ccc(CCN(C)CCCN2CCc3cc(OC)c(OC)cc3CC2=O)cc1OC | 1.31% (inactive) |
| COc1cc(NS(=O)(=O)c2ccc(N)cc2)nc(C)n1 | 2.88% (inactive) |
| CC(C)C(O)C(C)(C)CO (configuration not stated) | 0.872% [at 81.1 µM] (inactive) |
| COc1ccc(-c2cc(C(F)F)nn2-c2ccc(S(N)(=O)=O)cc2)cc1F | 6.57% (inactive) |
| [Cl][Nd]([Cl])[Cl] | -0.846% (inactive) |
| CC(C)OC(=O)c1ccccc1C(=O)OC(C)C | -17.7% (inactive) |
| CCCCCCC(O)CCOC(C)=O (configuration not stated) | 5.2% [at 232 µM] (inactive) |
| CCO[Si](C)(CCCOCC1CO1)OCC (configuration not stated) | -8.46% (inactive) |
| CC[C@H]1OC(=O)[C@H](C)[C@@H](O[C@H]2C[C@@](C)(OC)[C@@H](O)[C@H](C)O2)[C@H](C)[C@@H](O[C@@H]2O[C@H](C)C[C@H](N(C)C)[C@H]2O)[C@](C)(O)C[C@@H](C)/C(=N\OCOCCOC)[C@H](C)[C@@H](O)[C@]1(C)O | 1.08% (inactive) |
| CCCCCCCCCCCCCOC(=O)CCSCCC(=O)OCCCCCCCCCCCCC | -1.72% [at 29.1 µM] (inactive) |
| Cc1cc(CCC(=O)OCCOCCOCCOC(=O)CCc2cc(C)c(O)c(C(C)(C)C)c2)cc(C(C)(C)C)c1O | 1.39% (inactive) |
| COC(CC(C)CCCC(C)(C)O)OC (configuration not stated) | -4.43% (inactive) |
| O=C(O)/C=C/c1ccc(O)c(O)c1 | -8.49% [at 81.1 µM] (inactive) |
| CSSc1ccoc1C | -13.5% (inactive) |
| CC(=O)OCC(=O)[C@@]1(OC(C)=O)[C@@H](C)C[C@H]2[C@@H]3C[C@H](F)C4=CC(=O)C=C[C@]4(C)[C@@]3(F)[C@@H](O)C[C@@]21C | 2.27% (inactive) |
| C=C(C)C(=O)OCCC(F)(F)C(F)(F)C(F)(F)C(F)(F)C(F)(F)C(F)(F)F | -0.0053% (inactive) |
| CC(C)C1CCC(C(=O)N[C@H](Cc2ccccc2)C(=O)O)CC1 (some centres not stated) | 1.67% (inactive) |
| CC[C@H]1OC(=O)[C@H](C)[C@@H](O[C@H]2C[C@@](C)(OC)[C@@H](O)[C@H](C)O2)[C@H](C)[C@@H](O[C@@H]2O[C@H](C)C[C@H](N(C)C)[C@H]2O)[C@](C)(O)C[C@@H](C)CN(C)[C@H](C)[C@@H](O)[C@]1(C)O | 6.78% (inactive) |

Reference: PubChem BioAssay (Tox21)
